In the library only some 1.2% were active in any assay of this set; here they are far more common.
LAP4 TOR yeast: yeast TOR pathway LAP4-GFP modulation | S. cerevisiae LAP4-GFP multiplex, flow cytometry GFP, 3 h; median GFP as percent of DMSO wells | GFP response vs DMSO, % at 10 µM | hit rate 0.34% among 320,000 | AID 2023;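 active means GFP response vs DMSO above a set limit, about the screen mean plus 3 SD, cut at about 150% in these data; inconclusive means under 70 cell events counted for the yeast strain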
CIT2-GFP yeast: modulators of TOR pathway CIT2-GFP in S. cerevisiae. S. cerevisiae CIT2-GFP strain, flow cytometry, 3 h; 100 means same as DMSO wells. GFP response vs DMSO, % at 10 µM. hit rate 0.065% among 320,000;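 active means GFP response relative to DMSO above a set limit, near the screen mean plus 3 SD, cut at about 150% in these data; inconclusive means Fewer than 70 cells measured for a yeast strain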;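 further: ratio of well median GFP fluorescence to mean of DMSO wells on the plate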
Pemphigus Ab inh: inhibitors of pemphigus antibody binding to human desmoglein-3. P32926. hit rate 0.48% among 310,000. binding (percent of control), % at 10 µM. DSG3-coupled beads, scFv-anti-DSG3-GFP binding, flow cytometry; stronger effect = lower value;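 active means binding more than 3 SD below its plate's average and above zero; inconclusive means below that plate limit but binding exactly zero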
Target sequence (P32926 whole entry, looked up): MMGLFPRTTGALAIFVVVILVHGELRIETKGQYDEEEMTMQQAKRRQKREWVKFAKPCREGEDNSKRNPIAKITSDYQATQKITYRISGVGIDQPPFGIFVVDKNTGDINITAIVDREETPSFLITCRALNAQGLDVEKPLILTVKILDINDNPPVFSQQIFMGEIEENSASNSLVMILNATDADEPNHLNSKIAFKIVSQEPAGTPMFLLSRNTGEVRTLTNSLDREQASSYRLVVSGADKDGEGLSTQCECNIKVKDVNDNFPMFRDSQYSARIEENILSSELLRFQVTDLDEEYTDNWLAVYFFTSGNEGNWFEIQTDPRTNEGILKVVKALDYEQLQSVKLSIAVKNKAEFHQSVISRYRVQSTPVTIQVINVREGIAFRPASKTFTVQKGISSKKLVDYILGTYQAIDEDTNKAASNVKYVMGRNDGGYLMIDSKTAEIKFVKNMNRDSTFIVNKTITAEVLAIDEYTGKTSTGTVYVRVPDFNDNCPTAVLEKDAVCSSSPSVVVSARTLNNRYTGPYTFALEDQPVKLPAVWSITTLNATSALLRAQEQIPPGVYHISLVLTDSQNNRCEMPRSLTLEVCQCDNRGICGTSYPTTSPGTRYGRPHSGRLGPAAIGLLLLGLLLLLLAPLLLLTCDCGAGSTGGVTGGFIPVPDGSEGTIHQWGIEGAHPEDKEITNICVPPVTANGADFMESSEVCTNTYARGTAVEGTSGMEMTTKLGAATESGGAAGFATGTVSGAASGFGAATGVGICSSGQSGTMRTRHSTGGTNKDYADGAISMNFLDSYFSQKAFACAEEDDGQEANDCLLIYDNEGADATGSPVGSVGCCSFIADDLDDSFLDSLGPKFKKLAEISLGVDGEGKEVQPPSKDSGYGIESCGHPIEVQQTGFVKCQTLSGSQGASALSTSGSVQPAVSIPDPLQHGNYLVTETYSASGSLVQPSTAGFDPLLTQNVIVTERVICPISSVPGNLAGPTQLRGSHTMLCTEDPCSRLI
AGP1 TOR yeast: yeast TOR pathway AGP1-GFP modulation; S. cerevisiae AGP1-GFP multiplex flow cytometry, 3 h; GFP as percent of DMSO wells; GFP response vs DMSO, % at 10 µM; hit rate 0.02% among 320,000;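 active means GFP response relative to DMSO above a set limit, near screen average plus 3 SD, cut at about 150% in these data; inconclusive means fewer than 70 cells counted for the yeast strain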;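 further: median GFP channel fluorescence of the gated AGP1 strain per well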
MEP2-GFP yeast: alters MEP2-GFP fluorescence in TOR pathway yeast screen; GFP response vs DMSO, % at 10 µM; AID 2016; S. cerevisiae MEP2-GFP strain, flow cytometry GFP, 3 h; 100% = DMSO control level; hit rate 0.51% among 330,000;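 active means GFP response versus DMSO above a set limit, roughly screen mean plus 3 SD, cut at about 180% in these data; inconclusive means fewer than 70 cells counted for a yeast strain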;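 further: median GFP fluorescence of the barcode-gated MEP2-GFP cells per well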
RPL19A-GFP yeast: alters RPL19A-GFP fluorescence in TOR pathway yeast screen | hit rate 0.3% among 330,000 | S. cerevisiae RPL19A-GFP strain, flow cytometry, 3 h; stronger effect = lower value | percent response vs DMSO, % at 10 µM;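 active means percent response vs DMSO below 50%; inconclusive means fewer than 70 events counted for the yeast strain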;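 further: median channel GFP fluorescence of the barcoded RPL19A-GFP strain; ratio of sample median GFP to plate DMSO average so 100% = DMSO; lower means less RPL19A-GFP as with rapamycin TOR inhibition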
An asterisk follows results filed as active; ? = inconclusive; / = not tested or not shown; [ ] = dose if it differs, or a comment.

SMILES	LAP4 TOR yeast	CIT2-GFP yeast	Pemphigus Ab inh	AGP1 TOR yeast	MEP2-GFP yeast	RPL19A-GFP yeast
CC(=O)NC(=S)Nc1ccc(NC(=S)NC(=O)/C=C/c2ccco2)cc1	110	95	/	106	100	99
CC(=O)Nc1ccc(NC(=O)CCNS(=O)(=O)c2cccc3nsnc23)cc1	84	/	103	85	86	84
COc1cccc(-c2ncc3ccccc3c2COC(=O)c2ccc(Br)cc2)c1	112	84	109	95	85	93
Cc1c(CCC(=O)NCC(=O)O)c(=O)oc2cc3occ(-c4ccccc4)c3cc12	98	99	84	94	106	108
COc1ccc(C(=O)NC2CCN(C(=S)Nc3ccc(C)cc3)CC2)cc1	101	93	94	95	99	96
O=C(/C=C/c1cccs1)NC(=S)NNC(=O)Cc1cccs1	122	104	99	106	118	100
Cc1ccc(C2(C)NC(=O)N(CC(=O)N(C)CC(=O)Nc3cccc4ccccc34)C2=O)cc1 (configuration not stated)	104	107	93	103	101	100
O=C(Nc1ccccc1Oc1ccccc1)c1cnccn1	84	107	96	90	94	96
COC(=O)c1ccc(C2C(Oc3ccc(OC)cc3)C(=O)N2CCc2ccc(OC)c(OC)c2)cc1 (configuration not stated)	95	102	72*	100	79	98
CC(C)(C)OC(=O)n1cc(/C=N/NC(=O)c2ccco2)c2ccccc21	118	154*[may fluoresce green]	?	119	117	98
COc1ccc(C(=O)CSc2ncnc3nc[nH]c23)cc1	109	103	88*	104	98	99
CCN(CC)CCC(=O)N1C/C(=C/c2ccccc2)C(=O)/C(=C\c2ccccc2)C1	/	/	95	/	/	/
CC(C)CNC(=O)c1nc(-c2ccccc2)n(-c2ccccc2)n1	95	?	103	?	515*[may fluoresce violet]	20*[may fluoresce violet]
Cc1ccc(Cn2cc(C(=O)c3ccc(F)cc3)c(=O)c3cc4c(cc32)OCCO4)cc1	93	96	0.5*	100	95	95
COc1ccc(NS(=O)(=O)c2cc(OC)ccc2OC)cc1	97	?	/	?	267*[may fluoresce violet]	45*[may fluoresce violet]
CC(=O)c1ccc(OC(C)C(=O)OCC(=O)NCCc2ccccc2)cc1 (configuration not stated)	94	94	108	96	104	98
Cc1cc(OCC(=O)OCC(=O)N(Cc2ccccc2)C(C)(C)C)ccc1Cl	/	/	97	/	/	/
O=C(NCCc1ccccc1)C(c1ccc(F)cc1)N(C(=O)c1csnn1)C1CC1 (configuration not stated)	57	?	94	?	201*[may fluoresce violet]	28*[may fluoresce violet]
CC(C)(C)c1ccc(C(=O)NC(=S)NNC(=O)c2cccs2)cc1	120	97	81*	107	115	110
O=C(CCC(=O)N/N=C/c1ccc(Br)s1)NCc1ccccc1	83	96	107	92	103	100
O=C(O)c1cccc2cccc(-c3c4ccc(=O)c(O)c-4oc4c(O)c(O)ccc34)c12	/	/	13*	/	/	/
CCC1=Nc2cc(C(=O)NCc3cccnc3)ccc2Sc2ccc(C)cc21	100	?	88	20	226*[may fluoresce violet]	48*[may fluoresce violet]
CCNC(=S)N/N=C1\C(=O)c2cccc3cccc1c23	87	/	104	97	96	100
CCOc1ccc(OCc2ccc(C(=O)OCc3ccccn3)o2)cc1	119	71	40*	80	94	97
CSc1nc2ccc(S(=O)(=O)N3CCCC3)cc2s1	177*	73	92	102	98	93
SMILES	LAP4 TOR yeast	CIT2-GFP yeast	Pemphigus Ab inh	AGP1 TOR yeast	MEP2-GFP yeast	RPL19A-GFP yeast
CCn1cc(C(=O)NN)c(=O)c2cc(F)c(N3CCOCC3)cc21	106	100	116	98	114	104
O=C1N[C@@H](Cc2ccccc2)C(=O)N2[C@H]3Nc4ccccc4[C@@]3([C@]34C[C@H]5C(=O)N[C@@H](Cc6ccccc6)C(=O)N5[C@H]3Nc3ccccc34)C[C@@H]12	91	99	/	103	98	99
Cc1c(NC(=O)Nc2ccc3c(c2)OCO3)c(=O)n(-c2ccccc2)n1C	260*	112	101	161*	225*	93
Cc1ccc(NC(=O)CSc2nc3ccccc3c(=O)n2CC2CCCO2)cc1 (configuration not stated)	89	104	109	101	94	103
CCc1cc(-c2cnnn2Cc2ccccc2)ccc1-c1cn(CC(C)C)nn1	/	/	107	/	/	/
Cc1cc(Cl)ccc1N=c1ssnc1Cl	157*	100	53*	85	109	93
CC(C)CC(OC(=O)c1nsc(Cl)c1Cl)C(=O)NC1CCCC1 (configuration not stated)	60	?	/	?	243*[may fluoresce violet]	43*[may fluoresce violet]
COc1ccc(NC(=O)Nc2c(O)ccc3ccccc23)cc1	96	?	109	?	?	22*[may fluoresce violet]
CCN(CC(=O)Nc1ccccc1C(F)(F)F)C(=O)COc1cccc2c1OC(C)(C)C2	102	100	100	105	99	101
Cc1ccc(Cl)cc1N1C(=O)CC(Sc2ccccc2N)C1=O (configuration not stated)	/	/	98	/	/	/
Cn1c(CBr)c(C(=O)c2ccc([N+](=O)[O-])cc2)c(=O)n(C)c1=O	113	?	111	?	444*[may fluoresce violet]	55
CCC(C)(C)NC(=O)C(c1ccco1)N(C(=O)CNC(=O)c1cccs1)c1cccnc1 (configuration not stated)	91	?	114	41	288*[may fluoresce violet]	54
CCn1c(SCC(=O)Nc2nc3ccccc3s2)nnc1-c1ccc(Br)cc1	103	109	-18*	107	106	106
CC(C)C(C(=O)NCc1ccco1)N(Cc1ccco1)C(=O)CNS(=O)(=O)c1ccc(F)cc1 (configuration not stated)	64	?	/	?	?	24*[may fluoresce violet]
CCCCn1c2nc3ccccc3nc2c2c(=O)n(C(C)CC)cnc21 (configuration not stated)	98	115	102	/	103	106
CCOC(=O)c1cc2c(=O)n3cccc(C)c3nc2n(CCCOC)c1=NC(=O)c1cccnc1	96	100	102	102	104	97
CCCC(c1nnnn1CS(=O)(=O)c1ccc(C)cc1)N1CCC(C(N)=O)CC1 (configuration not stated)	78	?	/	?	224*[may fluoresce violet]	56
N#CC1=C(N)OC2=C(CC/C2=C\c2ccccc2)C1c1ccccc1 (configuration not stated)	107	?	346	19	188*[may fluoresce violet]	95
CCCCC(=O)Nc1ccc(C(N)=O)cc1	97	102	/	98	104	95
CCOc1ccc(C=NNc2ccc(S(=O)(=O)Nc3ccccc3C(=O)O)cc2[N+](=O)[O-])cc1	98	105	89*	104	108	103
COc1ccc(/C=N/NC(=O)c2nn(-c3ccc(Cl)cc3)c(=O)c3c(N)scc23)cc1	83	96	82*	91	101	99
c1ccc2c(c1)C1=NCCN1c1ccccc1-2	/	/	100	/	/	/
